The supplement of paper PMC10849652
About 7,900 targets were measured; listed, in parts, are those with a hit and a random draw of the rest. About 0.6% of all pairs of compound and target were hits. Values without a mark were called inactive.

Key:
Test in all cases: log2 fold change, soluble protein after heating vs DMSO (PISA); higher = thermal stabilisation; K562 cells, 10 uM, 30 min; active = over 0.2 and 3.5 SD of the protein, either way, in both replicates (recomputed)
[1] = compound: C#Cc1cccc(Nc2ncnc3cc(OCCOC)c(OCCOC)cc23)c1 [erlotinib]
Procedure, shortened: (§1)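 Aliquots of K562 cells (2×10^6 cells/mL) treated with 10 μM compound for 30 min were heated for 3 min over 48°C-58°C. After pooling and extraction in PBS with 0.5% NP-40 at 4°C, soluble protein from a 21,000xg, 90 min spin was quantified by TMTpro 16plex LC-MS/MS with channel sums equalised. Thermal stability is expressed against control samples, from duplicates, as a log2 fold change.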

[2] = compound: C/C(=N\NC(=O)C1=CC(=CC=C1)S(=O)(=O)N2CCOCC2)/C3=C(C=CC(=C3)Cl)O
Procedure, shortened: as §1

[3] = compound: C1=CC(=C(C=C1Cl)C2=NC3=NC=CN=C3C(=N2)NC4=CC=NC=C4)F
Procedure, shortened: as §1

[4] = compound: C1=CC(=CC=C1C2=NC3=C(N2)C=C(C=C3)C(=O)N)OC4=CC=C(C=C4)Cl
Procedure, shortened: as §1

[5] = compound: C1=CC2=C(C=CC(=C2)/C=C\3/C(=O)NC(=NCC4=CC=CS4)S3)N=C1
Procedure, shortened: as §1

[6] = compound: C1=CC2=NC=CN=C2C=C1/C=C/3\C(=O)NC(=O)S3
Procedure, shortened: as §1

[7] = compound: C1=CC=C(C=C1)C2=NC(=C(N2)C3=CC=NC=C3)C4=CC(=C(C=C4)Cl)O
Procedure, shortened: as §1

[8] = compound: C1=CC=C2C(=C1)C3=NNC4=CC=CC(=C43)C2=O
Procedure, shortened: as §1

[9] = compound: C1CCN(C1)C(=O)NC2=CC=CC(=C2)NC3=NC=C(C(=N3)NCCC4=CN=CN4)Br
Procedure, shortened: as §1

[10] = compound: C1CN(CCC1(CC2=CC=C(C=C2)Cl)N)C3=NC=NC4=C3C=CN4
Procedure, shortened: as §1

UniProt P56962, sequence (P56962 whole entry, looked up): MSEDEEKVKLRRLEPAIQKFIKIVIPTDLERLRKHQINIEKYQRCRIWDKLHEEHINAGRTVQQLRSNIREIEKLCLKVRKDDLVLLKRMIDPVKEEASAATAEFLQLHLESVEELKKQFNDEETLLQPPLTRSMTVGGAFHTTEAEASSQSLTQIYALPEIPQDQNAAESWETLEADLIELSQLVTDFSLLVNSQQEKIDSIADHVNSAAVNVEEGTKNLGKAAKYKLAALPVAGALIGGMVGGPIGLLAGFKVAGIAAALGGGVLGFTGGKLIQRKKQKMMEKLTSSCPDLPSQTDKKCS
UniProt O75494, sequence (O75494 whole entry, looked up): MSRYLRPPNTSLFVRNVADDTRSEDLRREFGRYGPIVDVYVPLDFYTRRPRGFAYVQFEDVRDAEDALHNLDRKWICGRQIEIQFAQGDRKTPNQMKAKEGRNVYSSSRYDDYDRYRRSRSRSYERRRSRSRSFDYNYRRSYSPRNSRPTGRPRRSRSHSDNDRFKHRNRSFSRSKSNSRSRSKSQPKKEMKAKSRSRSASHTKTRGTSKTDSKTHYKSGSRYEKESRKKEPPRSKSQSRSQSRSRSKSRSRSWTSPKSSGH
UniProt Q92844, sequence (Q92844 whole entry, looked up): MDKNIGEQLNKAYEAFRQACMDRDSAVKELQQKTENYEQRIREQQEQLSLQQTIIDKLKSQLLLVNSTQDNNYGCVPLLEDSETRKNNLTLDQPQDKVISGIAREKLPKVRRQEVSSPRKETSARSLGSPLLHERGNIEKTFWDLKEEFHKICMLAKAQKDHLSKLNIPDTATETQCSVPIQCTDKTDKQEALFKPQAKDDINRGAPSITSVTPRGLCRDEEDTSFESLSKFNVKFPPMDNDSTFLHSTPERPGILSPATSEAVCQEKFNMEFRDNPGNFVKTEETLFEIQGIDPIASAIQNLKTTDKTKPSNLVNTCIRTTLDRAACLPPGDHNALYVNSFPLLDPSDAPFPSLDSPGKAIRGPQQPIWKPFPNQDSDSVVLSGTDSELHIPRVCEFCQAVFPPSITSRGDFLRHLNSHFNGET
UniProt Q14849, sequence (Q14849 whole entry, looked up): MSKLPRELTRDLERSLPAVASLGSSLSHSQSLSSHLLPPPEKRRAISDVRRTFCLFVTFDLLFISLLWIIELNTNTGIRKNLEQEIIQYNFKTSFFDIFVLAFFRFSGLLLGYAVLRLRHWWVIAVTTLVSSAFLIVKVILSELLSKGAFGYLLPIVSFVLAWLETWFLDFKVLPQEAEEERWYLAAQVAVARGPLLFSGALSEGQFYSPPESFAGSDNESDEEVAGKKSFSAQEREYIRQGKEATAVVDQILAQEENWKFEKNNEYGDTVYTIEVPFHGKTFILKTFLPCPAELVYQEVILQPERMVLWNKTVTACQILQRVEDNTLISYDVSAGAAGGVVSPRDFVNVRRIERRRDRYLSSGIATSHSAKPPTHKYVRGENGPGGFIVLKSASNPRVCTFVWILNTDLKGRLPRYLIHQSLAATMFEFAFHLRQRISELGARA
UniProt P05455, sequence (P05455 whole entry, looked up): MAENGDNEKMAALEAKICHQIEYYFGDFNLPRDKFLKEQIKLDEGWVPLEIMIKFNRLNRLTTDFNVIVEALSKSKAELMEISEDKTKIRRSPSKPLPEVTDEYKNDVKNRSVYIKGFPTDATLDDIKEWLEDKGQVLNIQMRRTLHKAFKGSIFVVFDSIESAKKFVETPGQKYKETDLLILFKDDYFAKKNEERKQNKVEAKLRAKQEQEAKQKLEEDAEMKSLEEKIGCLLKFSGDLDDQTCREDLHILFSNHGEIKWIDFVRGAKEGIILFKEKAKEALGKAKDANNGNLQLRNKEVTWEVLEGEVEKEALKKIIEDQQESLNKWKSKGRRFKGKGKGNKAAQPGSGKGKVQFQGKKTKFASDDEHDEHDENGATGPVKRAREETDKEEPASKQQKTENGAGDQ
UniProt Q9H2G2, sequence (Q9H2G2 whole entry, looked up): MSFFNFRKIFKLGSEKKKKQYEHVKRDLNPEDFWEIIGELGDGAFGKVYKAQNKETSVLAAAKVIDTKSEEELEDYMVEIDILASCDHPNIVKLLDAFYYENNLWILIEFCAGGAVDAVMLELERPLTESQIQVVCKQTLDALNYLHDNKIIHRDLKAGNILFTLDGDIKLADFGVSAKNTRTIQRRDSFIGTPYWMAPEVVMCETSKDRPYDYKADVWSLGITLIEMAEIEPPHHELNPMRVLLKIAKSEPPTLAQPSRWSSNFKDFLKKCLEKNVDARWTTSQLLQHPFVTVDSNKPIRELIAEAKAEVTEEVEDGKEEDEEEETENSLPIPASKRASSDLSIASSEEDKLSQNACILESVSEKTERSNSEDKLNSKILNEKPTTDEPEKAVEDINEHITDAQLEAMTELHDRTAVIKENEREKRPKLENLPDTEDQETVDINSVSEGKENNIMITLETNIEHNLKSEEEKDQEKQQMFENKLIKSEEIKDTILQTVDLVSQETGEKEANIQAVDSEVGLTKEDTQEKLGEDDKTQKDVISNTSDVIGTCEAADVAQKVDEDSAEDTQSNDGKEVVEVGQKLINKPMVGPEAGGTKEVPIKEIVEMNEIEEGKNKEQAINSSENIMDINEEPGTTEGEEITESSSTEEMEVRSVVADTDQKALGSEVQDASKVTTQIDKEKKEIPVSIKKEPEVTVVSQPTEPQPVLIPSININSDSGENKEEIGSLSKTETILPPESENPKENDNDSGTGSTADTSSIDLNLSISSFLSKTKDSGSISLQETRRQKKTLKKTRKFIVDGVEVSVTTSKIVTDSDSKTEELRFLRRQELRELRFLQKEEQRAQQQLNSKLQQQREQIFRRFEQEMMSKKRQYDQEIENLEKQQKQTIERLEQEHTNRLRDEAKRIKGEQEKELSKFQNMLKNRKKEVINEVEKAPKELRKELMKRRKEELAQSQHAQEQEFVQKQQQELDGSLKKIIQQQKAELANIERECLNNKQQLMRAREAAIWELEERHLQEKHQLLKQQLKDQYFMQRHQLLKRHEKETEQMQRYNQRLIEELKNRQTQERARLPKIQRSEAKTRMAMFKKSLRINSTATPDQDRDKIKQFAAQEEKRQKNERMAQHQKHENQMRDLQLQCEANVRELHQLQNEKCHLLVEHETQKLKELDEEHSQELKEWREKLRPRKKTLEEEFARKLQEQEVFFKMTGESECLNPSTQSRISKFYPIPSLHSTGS
UniProt Q4KMP7, sequence (Q4KMP7 whole entry, looked up): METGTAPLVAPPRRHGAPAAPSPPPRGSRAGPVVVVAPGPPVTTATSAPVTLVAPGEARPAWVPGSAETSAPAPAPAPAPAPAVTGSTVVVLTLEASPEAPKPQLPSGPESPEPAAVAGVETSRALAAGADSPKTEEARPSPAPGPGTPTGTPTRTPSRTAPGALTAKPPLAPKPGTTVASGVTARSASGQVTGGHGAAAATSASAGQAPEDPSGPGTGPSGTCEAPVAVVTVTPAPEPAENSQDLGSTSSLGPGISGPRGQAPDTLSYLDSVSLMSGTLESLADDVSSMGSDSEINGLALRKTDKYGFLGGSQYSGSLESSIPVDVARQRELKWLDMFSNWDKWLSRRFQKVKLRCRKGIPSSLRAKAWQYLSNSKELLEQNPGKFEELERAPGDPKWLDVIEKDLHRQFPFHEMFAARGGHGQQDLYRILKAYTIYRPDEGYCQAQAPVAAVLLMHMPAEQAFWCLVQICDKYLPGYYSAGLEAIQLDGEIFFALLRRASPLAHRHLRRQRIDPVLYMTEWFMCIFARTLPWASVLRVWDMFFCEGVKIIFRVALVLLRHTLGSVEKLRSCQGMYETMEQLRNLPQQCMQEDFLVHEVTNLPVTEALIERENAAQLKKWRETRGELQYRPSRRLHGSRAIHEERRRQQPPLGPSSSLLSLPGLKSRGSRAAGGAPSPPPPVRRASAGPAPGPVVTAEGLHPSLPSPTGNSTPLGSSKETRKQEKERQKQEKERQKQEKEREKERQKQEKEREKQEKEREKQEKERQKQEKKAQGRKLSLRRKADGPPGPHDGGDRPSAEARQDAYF
UniProt Q86VD7, sequence (Q86VD7 whole entry, looked up): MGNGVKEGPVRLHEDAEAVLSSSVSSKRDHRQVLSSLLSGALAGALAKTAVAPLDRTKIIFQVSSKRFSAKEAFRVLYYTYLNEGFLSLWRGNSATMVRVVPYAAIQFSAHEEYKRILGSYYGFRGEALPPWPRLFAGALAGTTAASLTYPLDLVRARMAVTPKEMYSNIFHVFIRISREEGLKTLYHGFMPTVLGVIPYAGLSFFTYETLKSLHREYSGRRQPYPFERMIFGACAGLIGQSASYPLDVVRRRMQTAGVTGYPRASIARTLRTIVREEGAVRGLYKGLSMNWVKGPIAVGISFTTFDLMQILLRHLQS
UniProt Q16629, sequence (Q16629 whole entry, looked up): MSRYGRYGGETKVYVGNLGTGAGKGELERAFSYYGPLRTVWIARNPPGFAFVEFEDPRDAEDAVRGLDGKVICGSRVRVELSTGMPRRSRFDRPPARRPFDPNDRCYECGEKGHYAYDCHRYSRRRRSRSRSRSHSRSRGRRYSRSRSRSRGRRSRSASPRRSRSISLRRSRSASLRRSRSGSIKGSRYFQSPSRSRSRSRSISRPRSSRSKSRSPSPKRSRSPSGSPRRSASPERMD
UniProt Q15796, sequence (Q15796 whole entry, looked up): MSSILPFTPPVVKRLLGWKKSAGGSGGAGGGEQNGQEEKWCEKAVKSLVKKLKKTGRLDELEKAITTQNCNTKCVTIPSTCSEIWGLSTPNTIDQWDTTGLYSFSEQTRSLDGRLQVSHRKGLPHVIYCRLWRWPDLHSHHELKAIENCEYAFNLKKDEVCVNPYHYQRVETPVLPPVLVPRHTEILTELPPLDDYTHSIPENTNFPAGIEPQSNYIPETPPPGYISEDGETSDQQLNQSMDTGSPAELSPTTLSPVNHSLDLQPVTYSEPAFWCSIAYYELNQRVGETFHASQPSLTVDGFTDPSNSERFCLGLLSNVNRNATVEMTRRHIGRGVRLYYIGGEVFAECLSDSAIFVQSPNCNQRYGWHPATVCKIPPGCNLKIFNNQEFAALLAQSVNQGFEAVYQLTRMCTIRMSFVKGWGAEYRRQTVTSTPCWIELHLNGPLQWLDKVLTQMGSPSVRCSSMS

Row | Target | log2 fold change [1] | log2 fold change [2] | log2 fold change [3] | log2 fold change [4] | log2 fold change [5] | log2 fold change [6] | log2 fold change [7] | log2 fold change [8] | log2 fold change [9] | log2 fold change [10]
1 | SUN2 (UniProt Q9UH99) | -0.067 | 0.023 | -0.031 | -0.004 | -0.012 | 0.02 | 0.005 | -0.087 | -0.038 | -0.017
2 | SRSF10 (UniProt O75494) | 0.004 | -0.284 | -0.701 (active) | 0.035 | -0.044 | 0.048 | -0.148 | -0.022 | 0.063 | -0.135
3 | THRAP3 (UniProt Q9Y2W1) | 0.081 | 0.023 | -0.071 | 0.067 | -0.094 | -0.002 | -0.097 | -0.171 | 0.038 | -0.09
4 | TAOK3 (UniProt Q9H2K8) | -0.017 | 0.08 | 0.009 | 0.037 | 0.02 | 0.018 | 0.018 | -0.007 | -0.044 | 0.007
5 | STARD9 (UniProt Q9P2P6) | 0.026 | 0.117 | -0.089 | 0.119 | 0.06 | 0 | -0.131 | 0.005 | -0.003 | -0.099
6 | SNRPB2 (UniProt P08579) | -0.032 | -0.056 | -0.01 | -0.019 | -0.034 | 0.042 | -0.054 | -0.015 | 0.057 | -0.026
7 | TFR2 (UniProt Q9UP52) | 0.009 | -0.019 | -0.012 | -0.015 | 0.018 | 0.016 | -0.039 | -0.023 | 0.03 | 0.018
8 | ST6GAL1 (UniProt P15907) | 0.053 | 0.006 | 0.017 | 0.022 | -0.033 | -0.009 | 0.064 | 0.048 | -0.064 | 0.041
9 | SULT1A1 (UniProt P50225) | -0.003 | 0.009 | 0.109 | 0.381 | 0.375 (active) | 0.031 | 0.008 | 0.396 (active) | -0.111 | 0.012
10 | SLK isoform 2 (UniProt Q9H2G2) | -0.023 | 0.083 | -0.098 | -0.001 | 0.043 | 0.075 | -0.135 | -0.047 | -0.028 | -0.057
11 | TBC1D24 (UniProt Q9ULP9) | 0.038 | 0.068 | 0.059 | 0.037 | 0.072 | 0 | 0.048 | 0.053 | 0.042 | 0.157
12 | SLC9A6 isoform 2 (UniProt Q92581) | -0.024 | 0.014 | 0.053 | 0.026 | -0.009 | 0.029 | -0.04 | -0.056 | -0.013 | 0.031
13 | TBC1D23 (UniProt Q9NUY8) | 0.043 | 0.012 | 0.047 | 0.067 | 0.071 | 0.021 | -0.032 | -0.054 | -0.036 | -0.025
14 | TMBIM1 (UniProt Q969X1) | 0.092 | -0.139 | 0.122 | -0.017 | 0.198 | -0.025 | 0.517 (active) | -0.069 | 0.172 | 0.049
15 | SMAD2 (UniProt Q15796) | 0.061 | 0.087 | -0.065 | 0.04 | 0.069 | -0.004 | -0.05 | -0.045 | -0.034 | 0.019
16 | SNX3 (UniProt O60493) | 0.129 | 0.074 | -0.056 | -0.052 | 0.078 | -0.058 | 0.123 | -0.136 | 0.026 | -0.068
17 | STAM2 (UniProt O75886) | -0.026 | 0.081 | 0.036 | -0.031 | 0.022 | 0.01 | 0.002 | -0.006 | -0.047 | -0.025
18 | TERF2IP (UniProt Q9NYB0) | -0.046 | 0 | -0.016 | -0.003 | 0.022 | 0.049 | -0.038 | -0.074 | -0.047 | -0.006
19 | SLC25A42 (UniProt Q86VD7) | 0.08 | 0.01 | 0.089 | 0.01 | -0.032 | -0.026 | 0.079 | -0.137 | -0.086 | 0.066
20 | SRSF7 (UniProt Q16629) | 0.083 | -0.043 | -0.292 | 0.063 | -0.154 | -0.032 | -0.135 | -0.037 | 0.084 | -0.063
21 | SSB (UniProt P05455) | -0.05 | 0.045 | 0.013 | 0.028 | -0.043 | -0.014 | -0.056 | -0.169 | -0.151 | -0.03
22 | STX17 (UniProt P56962) | 0.206 | 0.003 | 0.124 | 0.015 | 0.041 | 0.016 | -0.01 | 0.059 | -0.004 | 0.027
23 | STARD3 (UniProt Q14849) | -0.073 | 0.133 | -0.05 | 0.022 | -0.095 | 0.058 | -0.028 | 0.197 | 0.059 | 0.04
24 | STXBP5 (UniProt Q5T5C0) | 0.028 | 0.039 | 0.097 | 0.018 | 0.094 | 0.026 | 0.036 | -0.015 | -0.014 | 0.011
25 | TBC1D10B (UniProt Q4KMP7) | -0.013 | 0.063 | -0.018 | 0.039 | -0.008 | 0.036 | -0.033 | -0.109 | -0.024 | -0.033
26 | TANK (UniProt Q92844) | -0.019 | -0.031 | 0.101 | -0.048 | 0.002 | 0.053 | -0.024 | -0.028 | 0.014 | 0.01
27 | SYF2 (UniProt O95926) | -0.042 | -0.054 | -0.052 | 0.05 | -0.054 | 0.069 | 0.023 | -0.097 | -0.024 | 0.122
28 | SPAG9 (UniProt O60271) | 0.018 | -0.025 | 0.034 | -0.016 | 0.028 | 0.039 | -0.016 | -0.012 | 0.015 | -0.009
29 | TFAM (UniProt Q00059) | -0.085 | -0.071 | -0.127 | 0.031 | -0.009 | -0.022 | -0.068 | -0.05 | 0.06 | -0.078
30 | SPART (UniProt Q8N0X7) | 0.024 | 0.008 | 0.057 | 0.008 | 0.07 | 0.002 | -0.008 | -0.014 | -0.033 | -0.055
